# What was measured:
# [1] = biological target: T1, Ephrin type-B receptor 1 (Homo sapiens) (UniProt P54762); conditions: at 10 µM
# T1 sequence (whole entry): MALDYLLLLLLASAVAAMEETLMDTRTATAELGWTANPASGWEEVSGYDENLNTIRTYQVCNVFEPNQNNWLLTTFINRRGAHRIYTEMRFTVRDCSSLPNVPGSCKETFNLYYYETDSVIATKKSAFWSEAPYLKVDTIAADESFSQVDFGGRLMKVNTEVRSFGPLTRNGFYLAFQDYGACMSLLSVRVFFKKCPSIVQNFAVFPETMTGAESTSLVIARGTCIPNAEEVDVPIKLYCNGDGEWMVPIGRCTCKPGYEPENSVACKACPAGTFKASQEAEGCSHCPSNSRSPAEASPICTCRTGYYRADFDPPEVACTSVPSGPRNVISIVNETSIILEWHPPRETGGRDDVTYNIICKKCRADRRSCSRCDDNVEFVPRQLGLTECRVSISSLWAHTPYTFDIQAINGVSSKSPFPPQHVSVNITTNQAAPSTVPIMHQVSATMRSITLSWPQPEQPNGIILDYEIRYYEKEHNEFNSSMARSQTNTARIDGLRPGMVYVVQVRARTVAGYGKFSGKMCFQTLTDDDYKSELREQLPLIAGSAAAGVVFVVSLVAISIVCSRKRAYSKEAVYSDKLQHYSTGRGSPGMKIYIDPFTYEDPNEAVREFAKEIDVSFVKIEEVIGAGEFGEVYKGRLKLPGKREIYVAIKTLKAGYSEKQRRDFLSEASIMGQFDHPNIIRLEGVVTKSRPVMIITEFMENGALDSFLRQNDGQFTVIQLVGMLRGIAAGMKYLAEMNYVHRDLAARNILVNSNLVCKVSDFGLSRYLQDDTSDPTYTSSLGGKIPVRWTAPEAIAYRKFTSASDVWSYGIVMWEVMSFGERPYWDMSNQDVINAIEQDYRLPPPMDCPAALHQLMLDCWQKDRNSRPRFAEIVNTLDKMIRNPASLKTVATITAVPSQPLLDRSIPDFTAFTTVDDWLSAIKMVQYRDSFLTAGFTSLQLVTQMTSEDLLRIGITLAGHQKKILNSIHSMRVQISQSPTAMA
# [2] = biological target: T2, Ephrin type-B receptor 2 (Homo sapiens) (UniProt P29323); conditions: at 10 µM
# T2 sequence (whole entry): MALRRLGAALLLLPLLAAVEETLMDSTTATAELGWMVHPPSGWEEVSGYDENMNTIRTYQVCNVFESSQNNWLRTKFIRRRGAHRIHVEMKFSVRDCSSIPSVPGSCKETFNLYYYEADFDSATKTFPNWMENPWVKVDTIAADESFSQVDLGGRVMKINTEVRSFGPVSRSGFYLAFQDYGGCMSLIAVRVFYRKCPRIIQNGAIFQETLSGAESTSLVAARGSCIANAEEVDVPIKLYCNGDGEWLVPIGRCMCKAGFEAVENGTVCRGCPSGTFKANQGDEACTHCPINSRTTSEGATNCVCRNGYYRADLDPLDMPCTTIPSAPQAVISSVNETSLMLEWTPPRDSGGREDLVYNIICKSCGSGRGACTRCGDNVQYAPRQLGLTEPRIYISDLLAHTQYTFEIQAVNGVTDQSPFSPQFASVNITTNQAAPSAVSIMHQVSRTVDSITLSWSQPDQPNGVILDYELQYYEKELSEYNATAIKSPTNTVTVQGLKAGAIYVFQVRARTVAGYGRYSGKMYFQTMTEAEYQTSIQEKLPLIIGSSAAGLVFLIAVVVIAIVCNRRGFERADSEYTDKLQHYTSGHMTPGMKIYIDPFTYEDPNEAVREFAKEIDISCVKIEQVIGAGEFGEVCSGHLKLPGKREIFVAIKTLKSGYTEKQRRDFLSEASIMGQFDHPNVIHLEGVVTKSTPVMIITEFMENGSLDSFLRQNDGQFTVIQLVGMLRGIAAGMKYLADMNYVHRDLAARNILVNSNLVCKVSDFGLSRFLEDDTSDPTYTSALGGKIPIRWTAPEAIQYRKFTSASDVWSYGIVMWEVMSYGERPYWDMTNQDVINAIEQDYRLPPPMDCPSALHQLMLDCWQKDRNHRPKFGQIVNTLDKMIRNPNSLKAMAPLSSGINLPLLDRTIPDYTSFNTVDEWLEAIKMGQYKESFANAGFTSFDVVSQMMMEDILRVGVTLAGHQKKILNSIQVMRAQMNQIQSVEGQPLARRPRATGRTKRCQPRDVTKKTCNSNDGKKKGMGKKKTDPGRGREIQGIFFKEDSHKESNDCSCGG
# [3] = biological target: T3, Ephrin type-B receptor 4 (Homo sapiens) (UniProt P54760); conditions: at 1 µM
# T3 sequence (whole entry): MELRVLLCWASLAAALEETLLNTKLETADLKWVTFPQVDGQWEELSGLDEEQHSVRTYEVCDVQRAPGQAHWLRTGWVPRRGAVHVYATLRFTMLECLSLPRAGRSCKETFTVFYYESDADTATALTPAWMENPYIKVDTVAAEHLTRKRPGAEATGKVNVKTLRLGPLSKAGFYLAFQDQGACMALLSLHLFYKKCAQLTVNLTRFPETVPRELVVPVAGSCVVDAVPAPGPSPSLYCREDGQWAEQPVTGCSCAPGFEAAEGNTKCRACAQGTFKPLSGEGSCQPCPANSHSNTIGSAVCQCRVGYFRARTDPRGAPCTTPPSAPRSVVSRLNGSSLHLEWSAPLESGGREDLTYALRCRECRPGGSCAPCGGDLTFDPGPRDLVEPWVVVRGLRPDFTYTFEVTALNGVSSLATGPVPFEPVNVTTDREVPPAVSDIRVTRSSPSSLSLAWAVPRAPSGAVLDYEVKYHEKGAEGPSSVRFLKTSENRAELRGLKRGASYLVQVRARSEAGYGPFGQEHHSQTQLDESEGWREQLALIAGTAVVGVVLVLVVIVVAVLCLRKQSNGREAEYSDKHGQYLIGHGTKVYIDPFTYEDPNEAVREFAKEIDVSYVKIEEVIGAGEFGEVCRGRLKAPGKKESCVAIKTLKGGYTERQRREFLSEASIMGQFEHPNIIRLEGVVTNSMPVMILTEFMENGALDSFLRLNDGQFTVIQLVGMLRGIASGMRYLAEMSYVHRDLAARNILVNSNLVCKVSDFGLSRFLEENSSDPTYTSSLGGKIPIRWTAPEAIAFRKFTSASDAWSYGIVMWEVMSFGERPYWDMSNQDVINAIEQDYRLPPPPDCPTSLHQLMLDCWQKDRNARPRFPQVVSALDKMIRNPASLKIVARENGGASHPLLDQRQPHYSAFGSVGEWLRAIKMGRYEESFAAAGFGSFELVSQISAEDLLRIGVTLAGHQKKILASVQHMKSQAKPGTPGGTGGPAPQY
# [4] = biological target: T3, Ephrin type-B receptor 4 (Homo sapiens); conditions: at 10 µM
# [5] = biological target: Receptor tyrosine-protein kinase erbB-4 (Homo sapiens) (UniProt Q15303); conditions: at 1 µM
# Sequence of Receptor tyrosine-protein kinase erbB-4 (Homo sapiens) (Q15303 whole entry): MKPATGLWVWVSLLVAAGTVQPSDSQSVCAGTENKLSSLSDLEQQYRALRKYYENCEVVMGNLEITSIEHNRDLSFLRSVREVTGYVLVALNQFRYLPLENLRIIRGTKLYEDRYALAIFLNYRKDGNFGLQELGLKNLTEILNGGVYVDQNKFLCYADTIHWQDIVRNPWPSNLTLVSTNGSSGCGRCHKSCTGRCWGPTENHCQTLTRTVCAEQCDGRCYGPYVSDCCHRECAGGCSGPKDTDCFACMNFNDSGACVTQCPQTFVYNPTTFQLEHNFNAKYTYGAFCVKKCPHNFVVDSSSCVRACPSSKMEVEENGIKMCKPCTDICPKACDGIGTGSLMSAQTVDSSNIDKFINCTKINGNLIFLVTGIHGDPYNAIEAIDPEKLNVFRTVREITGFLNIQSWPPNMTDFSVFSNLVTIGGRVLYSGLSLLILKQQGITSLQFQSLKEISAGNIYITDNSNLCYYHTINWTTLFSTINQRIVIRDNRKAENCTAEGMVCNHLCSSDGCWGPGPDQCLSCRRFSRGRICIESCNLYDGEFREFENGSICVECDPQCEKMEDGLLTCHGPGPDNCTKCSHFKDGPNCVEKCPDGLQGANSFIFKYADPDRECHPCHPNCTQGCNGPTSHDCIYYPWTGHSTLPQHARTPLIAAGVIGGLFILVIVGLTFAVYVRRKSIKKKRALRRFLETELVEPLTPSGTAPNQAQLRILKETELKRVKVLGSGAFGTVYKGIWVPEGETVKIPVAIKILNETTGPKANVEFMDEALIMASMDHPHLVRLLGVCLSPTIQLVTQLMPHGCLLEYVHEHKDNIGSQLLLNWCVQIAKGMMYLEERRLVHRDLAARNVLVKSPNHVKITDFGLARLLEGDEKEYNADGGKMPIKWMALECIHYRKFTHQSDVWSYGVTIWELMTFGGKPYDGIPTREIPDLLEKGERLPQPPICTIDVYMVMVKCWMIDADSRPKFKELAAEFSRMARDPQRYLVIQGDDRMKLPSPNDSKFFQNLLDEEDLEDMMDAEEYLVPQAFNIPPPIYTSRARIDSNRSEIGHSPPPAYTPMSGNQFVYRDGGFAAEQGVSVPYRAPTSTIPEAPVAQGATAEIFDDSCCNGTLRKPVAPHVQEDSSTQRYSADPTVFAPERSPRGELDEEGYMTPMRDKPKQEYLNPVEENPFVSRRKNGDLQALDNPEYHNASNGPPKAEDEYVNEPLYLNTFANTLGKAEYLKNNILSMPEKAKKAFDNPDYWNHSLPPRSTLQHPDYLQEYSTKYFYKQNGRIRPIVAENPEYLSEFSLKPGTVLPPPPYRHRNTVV
# [6] = biological target: Focal adhesion kinase 1 (Homo sapiens) (UniProt Q05397); conditions: at 1 µM
# Sequence of Focal adhesion kinase 1 (Homo sapiens) (Q05397 2-1052 limits assumed): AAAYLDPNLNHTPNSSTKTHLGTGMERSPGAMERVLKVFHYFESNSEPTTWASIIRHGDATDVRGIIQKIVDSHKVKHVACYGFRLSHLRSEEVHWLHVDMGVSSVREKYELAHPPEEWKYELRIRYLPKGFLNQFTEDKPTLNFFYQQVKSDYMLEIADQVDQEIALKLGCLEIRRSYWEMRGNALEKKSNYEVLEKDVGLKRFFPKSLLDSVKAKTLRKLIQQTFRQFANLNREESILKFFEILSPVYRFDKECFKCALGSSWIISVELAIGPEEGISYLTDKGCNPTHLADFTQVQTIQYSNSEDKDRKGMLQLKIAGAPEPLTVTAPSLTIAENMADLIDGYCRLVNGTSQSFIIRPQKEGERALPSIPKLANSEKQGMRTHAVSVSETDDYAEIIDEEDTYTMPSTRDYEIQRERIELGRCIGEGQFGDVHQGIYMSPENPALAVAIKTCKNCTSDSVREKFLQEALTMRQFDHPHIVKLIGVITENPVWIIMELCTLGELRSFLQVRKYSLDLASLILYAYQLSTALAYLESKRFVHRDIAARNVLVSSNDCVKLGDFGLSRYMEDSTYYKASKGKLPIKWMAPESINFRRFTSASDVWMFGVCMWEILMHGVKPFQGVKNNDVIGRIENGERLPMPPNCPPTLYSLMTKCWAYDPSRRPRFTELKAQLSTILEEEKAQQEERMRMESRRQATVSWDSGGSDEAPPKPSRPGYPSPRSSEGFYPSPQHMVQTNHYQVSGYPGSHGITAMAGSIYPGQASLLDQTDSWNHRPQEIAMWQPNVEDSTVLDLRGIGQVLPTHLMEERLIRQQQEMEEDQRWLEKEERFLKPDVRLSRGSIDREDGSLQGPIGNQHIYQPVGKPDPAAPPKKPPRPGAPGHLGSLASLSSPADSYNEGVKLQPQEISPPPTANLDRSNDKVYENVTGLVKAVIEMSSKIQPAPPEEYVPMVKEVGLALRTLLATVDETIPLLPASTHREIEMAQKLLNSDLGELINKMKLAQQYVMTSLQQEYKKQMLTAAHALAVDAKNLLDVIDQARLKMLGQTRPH
# [7] = biological target: T2, Ephrin type-B receptor 2 (Homo sapiens); conditions: at 1 µM
# [8] = biological target: T4, Ephrin type-B receptor 3 (Homo sapiens) (UniProt P54753); conditions: at 1 µM
# T4 sequence (whole entry): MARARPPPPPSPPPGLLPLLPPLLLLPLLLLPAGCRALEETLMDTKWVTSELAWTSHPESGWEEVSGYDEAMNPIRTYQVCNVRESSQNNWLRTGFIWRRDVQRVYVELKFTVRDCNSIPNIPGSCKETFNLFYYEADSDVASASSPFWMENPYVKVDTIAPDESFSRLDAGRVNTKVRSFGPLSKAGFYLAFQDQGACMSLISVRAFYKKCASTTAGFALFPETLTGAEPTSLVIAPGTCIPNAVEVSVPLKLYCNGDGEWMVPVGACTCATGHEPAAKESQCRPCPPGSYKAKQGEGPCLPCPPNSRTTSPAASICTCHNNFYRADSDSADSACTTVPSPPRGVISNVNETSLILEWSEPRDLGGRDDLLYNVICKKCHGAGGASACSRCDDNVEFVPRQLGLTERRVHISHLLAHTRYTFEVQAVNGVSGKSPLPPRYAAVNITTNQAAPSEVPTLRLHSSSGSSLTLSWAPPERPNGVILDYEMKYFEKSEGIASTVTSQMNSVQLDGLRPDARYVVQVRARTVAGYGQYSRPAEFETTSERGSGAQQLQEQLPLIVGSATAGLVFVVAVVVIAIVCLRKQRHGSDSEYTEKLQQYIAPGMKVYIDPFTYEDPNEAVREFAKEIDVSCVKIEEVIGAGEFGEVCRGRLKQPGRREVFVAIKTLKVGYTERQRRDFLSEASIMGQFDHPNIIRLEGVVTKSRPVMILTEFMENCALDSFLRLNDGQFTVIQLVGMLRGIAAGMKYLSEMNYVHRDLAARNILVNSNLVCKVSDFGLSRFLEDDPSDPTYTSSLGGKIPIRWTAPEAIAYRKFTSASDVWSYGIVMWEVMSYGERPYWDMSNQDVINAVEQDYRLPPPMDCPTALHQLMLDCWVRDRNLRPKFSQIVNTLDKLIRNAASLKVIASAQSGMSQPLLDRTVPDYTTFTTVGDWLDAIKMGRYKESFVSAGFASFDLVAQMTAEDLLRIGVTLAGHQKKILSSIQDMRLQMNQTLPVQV
# [9] = biological target: T4, Ephrin type-B receptor 3 (Homo sapiens); conditions: at 10 µM
# [10] = biological target: Receptor tyrosine-protein kinase erbB-4 (Homo sapiens) (UniProt Q15303); conditions: at 10 µM
smiles,measurement,setting,value
COc1ccc2c(c1)/C(=C/c1cnc[nH]1)C(=O)N2,residual activity,[1],59%
same,residual activity,[2],97%
same,residual activity,[3],98%
same,residual activity,[4],77%
same,residual activity,[5],127%
same,residual activity,[6],99%
COc1cc2ncnc(Nc3ccc(OCc4ccccc4)cc3)c2cc1OC,residual activity,[1],106%
same,residual activity,[7],118%
same,residual activity,[2],114%
same,residual activity,[8],117% (inactive)
same,residual activity,[9],100%
same,residual activity,[3],117%
same,residual activity,[4],132%
same,residual activity,[6],136%
C[S+]([O-])c1ccc(-c2nc(-c3ccc(F)cc3)c(-c3ccncc3)[nH]2)cc1 (stereo not drawn),residual activity,[1],56%
same,residual activity,[7],101%
same,residual activity,[2],61%
same,residual activity,[8],114% (inactive)
same,residual activity,[9],105%
same,residual activity,[3],107%
same,residual activity,[4],41%
same,residual activity,[5],115%
same,residual activity,[10],82%
same,residual activity,[6],125%
N/C(=N\[N+](=O)[O-])N/N=C\c1ccc(-c2cccc([N+](=O)[O-])c2)o1,residual activity,[3],90%
same,residual activity,[4],90%
same,residual activity,[5],100%
same,residual activity,[10],88%
O=C1Nc2ccc3ncsc3c2/C1=C/c1c[nH]cn1,residual activity,[1],9%
same,residual activity,[7],87%
same,residual activity,[2],29%
same,residual activity,[8],120% (inactive)
same,residual activity,[9],131%
same,residual activity,[3],79%
same,residual activity,[4],29%
same,residual activity,[5],88%
same,residual activity,[10],102%
same,residual activity,[6],73%
CC(C)(C)c1cc(C=C(C#N)C#N)cc(Br)c1O,residual activity,[1],96%
same,residual activity,[7],116%
same,residual activity,[2],121%
same,residual activity,[8],96% (inactive)
same,residual activity,[9],121%
same,residual activity,[3],102%
same,residual activity,[4],110%
same,residual activity,[5],114%
same,residual activity,[10],132%
same,residual activity,[6],149%
CN[C@@H]1C[C@H]2O[C@@](C)([C@@H]1OC)n1c3ccccc3c3c4c(c5c6ccccc6n2c5c31)C(=O)NC4,residual activity,[9],131%
same,residual activity,[3],79%
CCn1cnc2c(Nc3cccc(Cl)c3)nc(N[C@@H]3CCCC[C@@H]3N)nc21,residual activity,[1],1%
same,residual activity,[7],56%
same,residual activity,[2],0%
same,residual activity,[3],51%
same,residual activity,[4],9%
same,residual activity,[5],83%
same,residual activity,[10],68%
same,residual activity,[6],53%
c1cc(-c2cnn3cc(-c4ccc(OCCN5CCCCC5)cc4)cnc23)ccn1,residual activity,[1],0%
same,residual activity,[7],25%
same,residual activity,[2],0%
same,residual activity,[8],118% (inactive)
same,residual activity,[9],117%
same,residual activity,[3],20%
same,residual activity,[4],-1%
same,residual activity,[5],129%
same,residual activity,[10],100%
same,residual activity,[6],123%

# From ChEMBL document CHEMBL2218924, “A broad activity screen in support of a chemogenomic map for kinase signalling research and drug discovery” (Biochem J, 2013)
